Laboratory results reported in PubChem BioAssay (Tox21).
Inconclusive results are not listed. A number with no mark means an inactive call. Active and inactive are the calls of the source. Calls come from the whole dose curve; as a rule, active = well fitted activation curve with a large enough effect in the repeat runs; inconclusive = weak or mixed curves; inactive = flat fitted curve, though single readings scatter.

assay: A CellTox Green Cytotoxicity Assay to monitor cytotoxicity in HepG2 cells - 24 hour (AID 1224878); settings: CellTox Green fluorescence; series mostly up to 76.8 µM; cytotoxicity: at the top concentration; note: nearly all actives have a fitted effect of over 45% in size
Excerpt: National Center for Advancing Translational Sciences [NCATS]
NIH Chemical Genomics Center [NCGC]
U.S. Environmental Protection Agency [EPA]
National Institutes of Environmental Health Sciences [NIEHS]
National Toxicology Program [NTP]
Cell-based models are critical for drug discovery. Determining the natural cytotoxic effects resulting from test compounds is an essential research activity. A CellTox Green Cytotoxicity Assay to monitor cytotoxicity in real time of continues cell culture during 40 hours of the compound treatment was used to screen Tox21 10K library compounds in HepG2 cells. CellTox Green Cytotoxicity Assay is a nonlytic, homogeneous, biofluorescent method to measure cytotoxicity in cell culture after experimental manipulation. The assay system uses a proprietary asymmetric cyanine dye that is excluded from viable cells but preferentially stains the dead cell's DNA. […] Viable cells produce no appreciable increases in fluorescence. Therefore, the fluorescence signal produced by the binding interaction with dead cell DNA is proportional to cytotoxicity.
The mixture of HepG2 cell suspension and reagents were dispensed at 600cells/6 ul/well in 1536-well tissue culture treated black solid bottom plates using a Multidrop dispenser. After the assay plates were incubated at a 37 C/5% CO2 incubator for 5 hours, 23 nL of compounds dissolved in DMSO, positive and negative controls was transferred to the assay plate by a pintool work station. The plates were incubated at 37 C for 40 hours. The fluorescence intensity were measured at 0h, 8h, 16h, 24h, 32h and 40h time points using ViewLux plate reader during compound treatment.
% is set by controls: 0 for no effect and ±100 for the full control effect; potency is the fitted concentration of half-maximal effect.

| SMILES | cytotoxicity | Potency |
| --- | --- | --- |
| CC(c1ccc(O)cc1)c1ccc(O)cc1 | -3.75% | – |
| CCN | -0.348% | – |
| O=c1c(C2CC(c3ccc(-c4ccc(Br)cc4)cc3)Cc3ccccc32)c(O)sc2ccccc12 (stereo not given) | -8.34% [at 35.3 µM] | – |
| Cn1[nH]nnc1=S | 1.28% | – |
| N#C/C=C/C#N | 0.582% | – |
| ClCc1ccc(Cl)cc1Cl | 2.52% | – |
| CC(Cl)CN(C)C (stereo not given) | -9.16% | – |
| Fc1ccc(Oc2ccnc3cc(Cl)cc(Cl)c23)cc1 | 25.9% | – |
| O=[N+]([O-])c1ccc(Oc2ccc(C(F)(F)F)cc2[N+](=O)[O-])cc1 | -13.2% | – |
| O=C(CCl)Nc1ccccc1 | 0.591% | – |
| CC(=O)c1ccc(-c2ccccc2)cc1 | -4.67% | – |
| S=C=Nc1cccc2ccccc12 | 2.72% | – |
| ClC(Cl)=C(Cl)Cl | 4.71% | – |
| ClC1=C(Cl)[C@]2(Cl)[C@@H]3[C@@H](Cl)[C@H](Cl)C[C@@H]3[C@@]1(Cl)C2(Cl)Cl | 10.8% | – |
| COP(=O)(CCC(=O)NCO)OC | -5.61% | – |
| Clc1ccc(C(c2ccc(Cl)cc2)C(Cl)(Cl)Cl)cc1 | – | inactive |
| CC(C)CC(C)N (stereo not given) | -0.745% | – |
| Cc1ccc(CCl)cc1 | 3.76% | – |
| C[C@@H]1O[C@@H](O[C@@H]2C=C3CC[C@@H]4[C@H](CC[C@]5(C)[C@@H](c6ccc(=O)oc6)CC[C@]45O)[C@@]3(C)CC2)[C@H](O)[C@H](O)[C@H]1O | -16.9% [at 35.3 µM] | – |
| CCOC(=O)CC(=O)CCl | 2.94% | – |

| SMILES | cytotoxicity | Potency |
| --- | --- | --- |
| Clc1ccc(-c2ccc(Cl)c(Cl)c2Cl)c(Cl)c1Cl | 1.85% | – |
| CN(CCCC(O)c1cccnc1)N=O (stereo not given) | -18.5% | – |
| CC(O)C#N (stereo not given) | -0.322% | – |
| CC(C)CCCCCOC(=O)c1ccccc1C(=O)OCCCCCC(C)C | 2.49% | – |
| CCOP(=S)(OCC)SCS(=O)(=O)C(C)(C)C | -2.91% | – |
| CC(=O)[O-].CC(=O)[O-].O.O.[Cd+2] | – | 48.3 µM (active) |
| CN(C)C(=S)[S-].CN(C)C(=S)[S-].[Cu+2] | – | 2.38 µM (active) |
| Cc1c(Cl)c(=O)oc2cc(OP(=O)(OCCCl)OCCCl)ccc12 | -3.2% [at 35.3 µM] | – |
| CN(C)c1ccc(N=Nc2ccccc2)cc1 | -6.32% | – |
| CC(C)[C@H](C(=O)O[C@H](C#N)c1cccc(Oc2ccccc2)c1)c1ccc(Cl)cc1 | -8.7% | – |
| C[C@H]1O[C@@H](O[C@H]2[C@@H](O)C[C@H](O[C@H]3[C@@H](O)C[C@H](O[C@H]4CC[C@@]5(C)[C@H](CC[C@@H]6[C@@H]5CC[C@]5(C)[C@@H](C7=CC(=O)OC7)CC[C@]65O)C4)O[C@@H]3C)O[C@@H]2C)C[C@H](O)[C@@H]1O | – | inactive |
| CC(C)N1C(=O)N(c2ccccc2)CSC1=NC(C)(C)C | 4.55% | – |
| CCC(C)(C)C(=O)OC1=C(c2ccc(Cl)cc2Cl)C(=O)OC12CCCCC2 | 3.28% | – |
| Oc1ccccc1Br | -4.06% | – |
| [CH3][Hg][Cl] | – | 12.3 µM (active) |
| COC(=O)N(C(=O)N1COC2(C(=O)OC)Cc3cc(Cl)ccc3C2=N1)c1ccc(OC(F)(F)F)cc1 (stereo not given) | -10.6% [at 35.3 µM] | – |
| CCCCCCCCCC[N+](C)(C)CCCCCCCCCC | – | 11 µM (active) |
| N#Cc1ccc(O)cc1 | 1.84% | – |
| CCc1ccccc1C | 0.0033% | – |
| CCCN(CC)CC1COC2(CCC(C(C)(C)C)CC2)O1 (stereo not given) | 16.3% | – |
